# The campaign covered roughly 1,300 compounds. About 930 (72%) were called active. The set was probably picked from earlier hits. The list is a sample of the results. Potency and affinity values are given separately. Values without a mark were called inactive.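 How the source made its calls: active means fitted curve reaches 40% activation signal increase at or below the top valid tested concentration in every replicate test; inconclusive means replicate tests disagree in their calls; inactive means all replicate tests inactive, including effects opposite the expected signal rise.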
# Assay: suppression of miR-122 activity, Renilla luciferase sensor – cell-based, Huh7 psiCHECK-miR122, cherry-pick, dose response (AID 652053)
# Conditions: Huh7 psiCHECK-miR122 Renilla luciferase reporter, 48 h; series mostly up to 35 µM; activation (miR-122 inhibition): at the top concentration
row,SMILES,activation (miR-122 inhibition)
1,CCOC(=O)N1CCN(c2ncnc3c2oc2nc(C(C)C)c4c(c23)CCC4)CC1,-9.07%
2,CC(=O)Nc1ccc2nc(CN3CCC(CO)(CCc4ccccc4)CC3)ccc2c1,-3.36%
3,COc1ccc(N(Cc2ccccc2)S(=O)(=O)c2cccc(C(=O)NC3=NCCS3)c2)cc1,29.8%
4,CCOC(=O)c1[nH]c(C)c(C(=O)Nc2ccccc2C)c1C,1.56%
5,Cc1ccc(N2CC(C(=O)Nc3nccs3)CC2=O)cc1Cl (configuration not stated),14.3%
6,c1csc(CNc2ncnc3ccc(-c4ccc5c(c4)OCO5)cc23)c1,-12.4%
7,CCC(=O)N(C)C[C@@H]1[C@@H](c2ccc(C3=CCCC3)cc2)[C@H](CO)N1C(=O)CC,6.67%
8,N#Cc1ccc(CSc2nnc(-c3cccnc3)o2)cc1,6.98%
9,Cc1ccc(S(=O)(=O)NC(C)(C)CSc2nnc(Nc3ccccc3)s2)cc1,10.9%
10,COCCOC(=O)c1c(C)oc2ccc(NS(=O)(=O)c3ccc(C)cc3)cc12,37.7%
11,CCc1noc(C)c1C(=O)OCC(=O)c1ccc(NC(C)=O)cc1F,8.21%
12,COc1ccccc1N1CCN(C(=O)CSc2nnc(NC(=O)C3CCC3)s2)CC1,-5.81%
13,CCCNC(=O)N1C[C@H]2[C@@H](c3ccccc31)[C@@H](CO)N2Cc1ccc(F)cc1,16.7%
14,O=C(c1ccccc1F)N1C[C@H]2[C@@H](c3ccccc31)[C@@H](CO)N2CC1CCCCC1,-11%
15,COc1cc(OC)cc(C(=O)N[C@H](C(=O)Nc2nc3ccccc3[nH]2)C(C)C)c1,-7.67%
16,O=C1N=C(N2CCc3ccccc3C2)S/C1=C\c1cccc(O)c1,-8.87%
17,COc1ccc(C(=O)Nc2ccccc2C(=O)N/N=C/c2ccccc2OC)cc1,13.4%
18,Cc1ncc([N+](=O)[O-])n1CC(=O)Nc1ccc2c(c1)OCO2,-4.33%
19,N/C(Cc1cccc2ccccc12)=N\OC(=O)c1ccc2c(c1)OCO2,-1.01%
20,CCc1ccc(-c2cc(C(=O)NCc3ccccn3)c3ccccc3n2)cc1,7.44%
21,CCOc1ccc(N2C(=O)c3cccnc3C2Nc2ccc(F)cc2)cc1 (configuration not stated),-5.12%

row,SMILES,activation (miR-122 inhibition)
1,CCCC(=O)Nc1nc2ccc(NC(=O)c3c(F)c(F)c(OC)c(F)c3F)cc2s1,-14%
2,O=C(Nc1ccc2c(c1)OCCO2)C1CCN(S(=O)(=O)c2ccccc2)CC1,-3.73%
3,O=C(NC(=S)NCc1ccc2c(c1)OCO2)c1ccccc1,-7.87%
4,Cc1ccc(S(=O)(=O)N(C)C[C@@H]2Oc3ccc(NC(=O)Nc4ccc5c(c4)OCO5)cc3CC(=O)N([C@@H](C)CO)C[C@@H]2C)cc1,15.3%
5,CC1CCN(S(=O)(=O)N2CCC(C(=O)NCCc3ccccc3)CC2)CC1,3.92%
6,Cc1cc(C)cc(N(CC(=O)N2CCC(C)CC2)S(=O)(=O)c2ccccc2)c1,29.8%
7,Fc1ccc(CSc2nnc(-c3cccnc3)o2)cc1,7.27%
8,C[C@H](CO)N1C[C@H](C)[C@H](CN(C)C(=O)Nc2cccc3ccccc23)Oc2ccc(N(C)C)cc2CC1=O,-14.8%
9,CC(C)CC#Cc1ccc2c(c1)O[C@@H](CN(C)C(=O)C1CCC1)[C@@H](C)CN([C@H](C)CO)S2(=O)=O,13.7%
10,C[C@H](CO)N1C[C@H](C)[C@@H](CN(C)S(C)(=O)=O)Oc2cc(C#Cc3ccccc3)ccc2S1(=O)=O,40.6%
11,COC(=O)CCCCCC(CCC(=O)OC)NC(C)=O (configuration not stated),-13.1%
12,CC(C)NC(=O)COC(=O)c1ccc(NS(=O)(=O)c2ccc3c(c2)OCCO3)cc1,1.64%
13,COC(=O)C[C@H]1CC[C@@H]2[C@@H](COc3ccc(NS(=O)(=O)c4ccc(C)cc4)cc3C(=O)N2C)O1,4.83%
14,COC(=O)C[C@H]1CC[C@H]2[C@H](COc3ccc(NS(=O)(=O)c4ccc(C)cc4)cc3C(=O)N2C)O1,13.6%
15,COC(=O)C[C@@H]1CC[C@@H]2[C@@H](COc3ccc(NS(=O)(=O)c4ccc(C)cc4)cc3C(=O)N2C)O1,-5.56%
16,COC(=O)C[C@@H]1CC[C@H]2[C@H](COc3ccc(NS(=O)(=O)c4ccc(C)cc4)cc3C(=O)N2C)O1,-5.27%
17,CN(C)S(=O)(=O)NC(c1ccccc1)c1ccccc1,-5.77%
18,O=C(COC(=O)c1cccc(NS(=O)(=O)/C=C/c2ccccc2)c1)Nc1ccccc1OC(F)F,36.2%
19,Cc1noc(C)c1S(=O)(=O)N(C)C[C@@H]1Oc2c(NC(=O)C3CCCCC3)cccc2C(=O)N([C@H](C)CO)C[C@@H]1C,25.2%
20,C[C@H](CO)N1C[C@H](C)[C@@H](CN(C)S(=O)(=O)c2cccs2)Oc2c(NC(=O)C3CCOCC3)cccc2C1=O,0.798%
21,COCC(=O)N1[C@H](CO)[C@H](c2ccccc2)[C@@H]1CNC(=O)c1ccccn1,-10.8%

row,SMILES,activation (miR-122 inhibition)
1,COCC(=O)NC[C@H]1N[C@H](CO)[C@@H]1c1ccc(C2=CCCCC2)cc1,10.5%
2,O=C(COC(=O)c1c2c(nc3ccccc13)CCN(Cc1ccccc1)C2)Nc1c(F)cccc1F,-4.25%
3,O=C(O/N=C1\CCS(=O)(=O)c2sccc21)c1ccccc1,-8.12%
4,CCCCNC(=O)CN1C(=O)NC2(CCOc3ccccc32)C1=O (configuration not stated),-11.2%
5,O=C(Nc1ccccc1F)N1C[C@@H]2[C@H](c3ccccc31)[C@@H](CO)N2C(=O)C1CCCC1,0.798%
6,O=C(NC[C@@H]1[C@H](c2ccccc2)[C@@H](CO)N1C(=O)C1CC1)NC1CCCC1,-5.22%
7,CCC(=O)N1[C@H](CO)[C@@H]2c3ccccc3N(C(=O)c3ccccc3F)C[C@@H]21,19.3%
8,O=C(c1ccccc1F)N1C[C@H]2[C@@H](c3ccccc31)[C@@H](CO)N2C(=O)C1CCCC1,9.89%
9,O=C1CCCS(=O)(=O)c2ccccc21,-3.21%
10,Cc1ccc2nc(C)c(C)nc2c1N,-8.43%
11,CNC(=O)[C@@]1(C)C=C[C@@H](Cc2ccccc2)N1C(=O)OC,-0.509%
12,O=C(Cc1cccs1)Nc1ccc(S(=O)(=O)N2CCCCC2)cc1,24.5%
13,Cc1ccc(S(=O)(=O)Nc2ccc3c(c2)CC(=O)N([C@@H](C)CO)C[C@H](C)[C@@H](CN(C)Cc2ccc(C(=O)Nc4ccccc4N)cc2)O3)cc1,-2.8% [at 28.5 µM]
14,Cc1ccc(S(=O)(=O)Nc2ccc3c(c2)CC(=O)N([C@H](C)CO)C[C@@H](C)[C@@H](CN(C)Cc2ccc(C(=O)Nc4ccccc4N)cc2)O3)cc1,0.058%
15,Cc1ccc(S(=O)(=O)Nc2ccc3c(c2)CC(=O)N([C@H](C)CO)C[C@H](C)[C@@H](CN(C)Cc2ccc(C(=O)Nc4ccccc4N)cc2)O3)cc1,19.4%
16,Cc1ccc(S(=O)(=O)Nc2ccc3c(c2)CC(=O)N([C@@H](C)CO)C[C@@H](C)[C@@H](CN(C)Cc2ccc(C(=O)Nc4ccccc4N)cc2)O3)cc1,-11% [at 26 µM]
17,CCC(C)(C)n1nnnc1C(c1ccc(C)cc1)N1CCC(C)CC1 (configuration not stated),43.4%
18,C[C@@H]1CN([C@H](C)CO)C(=O)Cc2cc(NC(=O)Nc3cccc4ccccc34)ccc2O[C@H]1CN(C)C(=O)Nc1cccc2ccccc12,11.5%
19,C[C@@H]1CN([C@@H](C)CO)C(=O)Cc2cc(NC(=O)Nc3ccc(C(F)(F)F)cc3)ccc2O[C@H]1CN(C)C(=O)Nc1cccc2ccccc12,5.54%
20,C[C@H]1CN([C@@H](C)CO)C(=O)Cc2cc(NC(=O)Nc3ccc(C(F)(F)F)cc3)ccc2O[C@@H]1CN(C)C(=O)Nc1cccc2ccccc12,-2.04% [at 30 µM]
21,C[C@H](CO)N1C[C@H](C)[C@H](CN(C)C(=O)Nc2cccc3ccccc23)Oc2ccc(NC(=O)Nc3cccc4ccccc34)cc2CC1=O,1.72% [at 30 µM]

row,SMILES,activation (miR-122 inhibition)
1,C[C@H](CO)N1C[C@H](C)[C@H](CN(C)C(=O)Nc2cccc3ccccc23)Oc2ccc(NC(=O)Nc3ccc(C(F)(F)F)cc3)cc2CC1=O,14.9%
2,CN(C)S(=O)(=O)c1ccc2c(c1)nc(CCC(=O)NCC1CCCCC1)n2C,6.44%
3,O=C(COc1ccc2c(c1)C(=O)CC1(CCCCC1)O2)NCc1ccccc1,26.7%
4,CC1(C)N([O-])C(c2cccs2)=C[N+]1=O,16.7%
5,C[C@H]1CN([C@@H](C)CO)C(=O)Cc2cc(NC(=O)Nc3cccc4ccccc34)ccc2O[C@H]1CN(C)C(=O)NC1CCCCC1,-9.8%
6,C[C@@H]1CN([C@H](C)CO)S(=O)(=O)c2ccc(C3=CCCCC3)cc2O[C@@H]1CN(C)Cc1ccccc1,29.9%
7,C[C@@H]1CN([C@H](C)CO)S(=O)(=O)c2ccc(-c3ccccc3)cc2O[C@H]1CN(C)C(=O)C1CCCCC1,29.4%
8,COC(=O)C[C@H]1CC[C@@H]2[C@H](COc3ccc(NS(=O)(=O)c4ccc(C)cc4)cc3C(=O)N2C)O1,24.3%
9,O=C(c1ccccc1F)N1C[C@H]2[C@@H](c3ccccc31)[C@H](CO)N2C(=O)c1cccnc1,-6.1%
10,O=C(c1ccccc1F)N1C[C@@H]2[C@H](c3ccccc31)[C@@H](CO)N2C(=O)c1ccc(F)cc1,23.6%
11,O=C(c1ccccc1F)N1C[C@H]2[C@@H](c3ccccc31)[C@H](CO)N2C(=O)c1ccc(F)cc1,31.8%
12,COc1ccc(N2C(=O)c3cccc4c(N(C)CCO)ccc(c34)C2=O)cc1,4.97%
13,O=C(C[C@H]1CC[C@H]2[C@@H](COC[C@H](O)CN2C(=O)Nc2cccc(F)c2)O1)NCc1ccccc1F,-10.4%
14,C[C@H](CO)N1C[C@H](C)[C@@H](CN(C)Cc2ccc(C(=O)O)cc2)Oc2c(NC(=O)C3CCOCC3)cccc2C1=O,-4.85%
15,C[C@H](CO)N1C[C@H](C)[C@@H](CN(C)C(=O)Nc2cccc3ccccc23)Oc2c(NC(=O)C3CCOCC3)cccc2C1=O,14.9%
16,COC(=O)c1ccc(Cl)c(NC(C)=O)c1,-5.94%
17,COc1ccccc1CNC(=O)C[C@@H]1CC[C@@H]2[C@@H](COc3ccc(NC(C)=O)cc3C(=O)N2C)O1,4.88%
18,Cc1ccc(NC(=O)[C@@H]2CCCN2S(=O)(=O)c2ccccc2F)cc1S(=O)(=O)N1CCOCC1,32.9%
19,C[C@@H]1CN([C@H](C)CO)C(=O)Cc2cc(NC(=O)Nc3cccc4ccccc34)ccc2O[C@H]1CN(C)C(=O)NC1CCCCC1,-9.06%

# From PubChem BioAssay AID652053 (Broad Institute, 2013)
